# Source: PubChem BioAssay
# Calls of active or inactive are those of the source. Unless noted, no stated cut-off is given here; in the data, active means inhibition above about 42%; inactive means the rest.
# System: not listed separately
# Test: StAR promoter reporter inhibitors, counter-screen for LRH-1 inverse agonist project, cell-based, luminescence, high throughput (AID 651611; in the data active means inhibition above about 28%)
# Conditions: StAR promoter luciferase reporter counterscreen, at 3.6 µM, hits give high values
row,SMILES,inhibition
1,CCOc1ccc2c(c1)sc(N)[n+]2Cc1cc(C)cc2cccnc12,30.7% (active)
2,C=CCNC(=S)N/N=C/c1ccc(N(CC)Cc2ccccc2)cc1,11.4% (inactive)
3,O=C(Nc1ccc(Cc2ccncc2)cc1)c1ccc([N+](=O)[O-])o1,16.6% (inactive)
4,CCCN(CC(=O)Nc1ccc(C(C)=O)cc1)CC(=O)Nc1ccccc1C,1.27% (inactive)
5,COc1ccc(NC(=O)COc2ccc(N(C)S(=O)(=O)c3ccc(Cl)cc3)cc2)cc1OC,18.5% (inactive)
6,O=[N+]([O-])c1ccc(S(=O)Cc2ccccc2)c([N+](=O)[O-])c1 (stereo not given),8.41% (inactive)
7,CCc1nc(SCC(=O)c2ccccc2)c2ccccc2n1,7.58% (inactive)
8,C/C(CC1CC(C)(C)OC1=O)=N/Nc1nc(-c2ccccc2)cs1 (stereo not given),-5.65% (inactive)
9,COC(=O)c1ccc(COc2ccc(/C=N/NC(N)=S)cc2)o1,17.7% (inactive)
10,COc1ccc(S(=O)(=O)Nc2cc3c4c(oc3c3ccccc23)CCCC4=O)cc1,24.3% (inactive)
11,CCc1cccc2sc(N3CCN(C(=O)c4ccc([N+](=O)[O-])o4)CC3)nc12,3.02% (inactive)
12,CC(NC(=O)c1ccco1)C(c1cccs1)N1CCN(c2ccccc2)CC1 (stereo not given),6.91% (inactive)
13,CCc1ccccc1NC(=O)CSc1nnc(Cn2nnc3ccccc32)n1C,5.04% (inactive)
14,Cc1cc(Cl)ccc1NC(=O)CN1C(=O)C(=O)N(C2CCCC2)C1=O,5.58% (inactive)
15,C=CC(=O)Nc1ccc(Br)cc1,20.7% (inactive)
16,CS(=O)(=O)N1CCc2cc(-c3csc(NC(=O)Cc4cccs4)n3)ccc21,12.6% (inactive)
17,Cc1ccc(NC(=O)COC(=O)c2cc(=O)c3ccccc3o2)c(Br)c1,7.74% (inactive)
18,CN1CC(=O)N(CC(=O)Nc2ccc(N3CCOCC3)cc2)C1=O,18.7% (inactive)
19,CN1c2ccccc2C(C)(C)C12C=Nc1c(cc(N3CCOCC3)c3ccccc13)O2 (stereo not given),9% (inactive)
20,COC(=O)Cc1sc(-c2ccccn2)nc1-c1ccccc1,11.6% (inactive)

row,SMILES,inhibition
1,CCOc1ccc(CCNC(=O)COC(=O)/C=C/c2ccc(OC(F)F)c(OC)c2)cc1OCC,12.5% (inactive)
2,CCc1cc(=O)oc2c(C)c(OCC(=O)NCCCN3CCOCC3)ccc12,3.94% (inactive)
3,CCc1cc(=O)[nH]c(SCC(=O)Nc2ccc3c(c2)OCCO3)n1,4.24% (inactive)
4,CCC1(C)OC(=O)N2CCc3c(C)[nH]c4c(C)ccc(c34)C21C (stereo not given),8.96% (inactive)
5,COc1ccc(/C=N/NC(=O)c2cc(-c3ccc(C)cc3C)nc3ccccc23)cc1COC(C)=O,1.71% (inactive)
6,COc1ccc2c(c1)C1C=CCC1C(c1cc3c(cc1Br)OCO3)N2 (stereo not given),-3.15% (inactive)
7,CC(=O)c1ccc(NC(=O)CSc2nc3[nH]ncc3c(=O)[nH]2)cc1,-0.97% (inactive)
8,Cc1ccc(CN2CCC[C@]3(N[C@H](c4ccc(C(F)(F)F)cc4)[C@@H]4C(=O)N(Cc5ccccc5)C(=O)[C@@H]43)C2=O)cc1,-2.71% (inactive)
9,COc1ccc(C[C@@H]2OC3(C=CC(=O)C=C3)O[C@H]2Cc2ccc(OC)cc2)cc1,37.5% (active)
10,Cc1cccc(NC(=O)CSc2nc3[nH]ncc3c(=O)[nH]2)c1C,11.6% (inactive)
11,Cc1ccc(NC(=O)CNNC(=O)c2cccc([N+](=O)[O-])c2)cc1[N+](=O)[O-],2.1% (inactive)
12,CCC1CCCCN1C(=O)c1ccc([N+](=O)[O-])o1 (stereo not given),0.98% (inactive)
13,COc1ccc(CCNC(=O)COC(=O)c2cc(Cl)nc(Cl)c2)cc1,3.74% (inactive)
14,Cc1ccccc1Nc1nc(Cl)c(C=O)s1,2.17% (inactive)
15,CCCc1cc(=O)oc2cc(OCC(=O)N3CCN(C(=O)C4COc5ccccc5O4)CC3)ccc12 (stereo not given),8.6% (inactive)
16,CC(=O)c1ccsc1-c1c(C)cc2oc(=O)cc(-c3ccccc3)c2c1C,8.02% (inactive)
17,COc1ccc(C2(C)NC(=O)N(CC(=O)Nc3ccc(C)cc3Br)C2=O)cc1OC (stereo not given),15.7% (inactive)
18,CCOc1cc(S(=O)(=O)NCc2ccncc2)ccc1Cl,21.4% (inactive)
19,O=C(CSc1ccccn1)Nc1nonc1[N+](=O)[O-],10.8% (inactive)
20,COC(=O)c1c(NC(=O)c2ccco2)sc2c1CCN(C(C)=O)C2,20% (inactive)

# Target: Nuclear receptor subfamily 5 group A member 2 (Homo sapiens) (UniProt O00482)
# Sequence (O00482 whole entry, looked up): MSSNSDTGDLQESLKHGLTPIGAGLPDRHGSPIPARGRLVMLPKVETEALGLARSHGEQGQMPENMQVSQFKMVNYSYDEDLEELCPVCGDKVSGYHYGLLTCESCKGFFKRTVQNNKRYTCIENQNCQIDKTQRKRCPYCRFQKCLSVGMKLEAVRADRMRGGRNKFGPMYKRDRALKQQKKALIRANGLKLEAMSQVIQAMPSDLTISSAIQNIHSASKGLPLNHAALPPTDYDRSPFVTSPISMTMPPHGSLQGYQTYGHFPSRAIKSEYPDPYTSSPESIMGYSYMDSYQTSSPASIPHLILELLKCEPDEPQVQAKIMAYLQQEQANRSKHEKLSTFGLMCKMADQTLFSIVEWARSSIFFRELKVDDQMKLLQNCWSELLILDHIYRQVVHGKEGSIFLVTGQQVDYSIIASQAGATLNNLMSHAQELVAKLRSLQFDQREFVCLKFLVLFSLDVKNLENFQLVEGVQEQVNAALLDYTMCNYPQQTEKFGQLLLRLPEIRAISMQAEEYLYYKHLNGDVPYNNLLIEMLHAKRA
# Test: LRH-1 (NR5A2) inverse agonists, retest, confirmation, cell-based, luminescence (AID 651613);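 further: HEK293T cells co-transfected with LRH-1 and StAR promoter luciferase reporter; 0% = vehicle wells and 100% = parental cells lacking receptor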
# Conditions: cell-based LRH-1 luciferase reporter, inverse agonism; at 3.6 µM; hits give high values
row,SMILES,inhibition
1,CCOc1ccc2c(c1)sc(N)[n+]2Cc1cc(C)cc2cccnc12,56.2% (active)
2,C=CCNC(=S)N/N=C/c1ccc(N(CC)Cc2ccccc2)cc1,38.4% (inactive)
3,O=C(Nc1ccc(Cc2ccncc2)cc1)c1ccc([N+](=O)[O-])o1,55.5% (active)
4,CCCN(CC(=O)Nc1ccc(C(C)=O)cc1)CC(=O)Nc1ccccc1C,62.4% (active)
5,COc1ccc(NC(=O)COc2ccc(N(C)S(=O)(=O)c3ccc(Cl)cc3)cc2)cc1OC,67.1% (active)
6,O=[N+]([O-])c1ccc(S(=O)Cc2ccccc2)c([N+](=O)[O-])c1 (stereo not given),43.5% (active)
7,CCc1nc(SCC(=O)c2ccccc2)c2ccccc2n1,45.8% (active)
8,C/C(CC1CC(C)(C)OC1=O)=N/Nc1nc(-c2ccccc2)cs1 (stereo not given),47.3% (active)
9,COC(=O)c1ccc(COc2ccc(/C=N/NC(N)=S)cc2)o1,55.8% (active)
10,COc1ccc(S(=O)(=O)Nc2cc3c4c(oc3c3ccccc23)CCCC4=O)cc1,69.6% (active)
11,CCc1cccc2sc(N3CCN(C(=O)c4ccc([N+](=O)[O-])o4)CC3)nc12,57.7% (active)
12,CC(NC(=O)c1ccco1)C(c1cccs1)N1CCN(c2ccccc2)CC1 (stereo not given),34.9% (inactive)
13,CCc1ccccc1NC(=O)CSc1nnc(Cn2nnc3ccccc32)n1C,53% (active)
14,Cc1cc(Cl)ccc1NC(=O)CN1C(=O)C(=O)N(C2CCCC2)C1=O,50.9% (active)
15,C=CC(=O)Nc1ccc(Br)cc1,41% (inactive)
16,CS(=O)(=O)N1CCc2cc(-c3csc(NC(=O)Cc4cccs4)n3)ccc21,53.8% (active)
17,Cc1ccc(NC(=O)COC(=O)c2cc(=O)c3ccccc3o2)c(Br)c1,50.4% (active)
18,CN1CC(=O)N(CC(=O)Nc2ccc(N3CCOCC3)cc2)C1=O,63.9% (active)
19,CN1c2ccccc2C(C)(C)C12C=Nc1c(cc(N3CCOCC3)c3ccccc13)O2 (stereo not given),19.1% (inactive)
20,COC(=O)Cc1sc(-c2ccccn2)nc1-c1ccccc1,61.7% (active)

row,SMILES,inhibition
1,CCOc1ccc(CCNC(=O)COC(=O)/C=C/c2ccc(OC(F)F)c(OC)c2)cc1OCC,51.5% (active)
2,CCc1cc(=O)oc2c(C)c(OCC(=O)NCCCN3CCOCC3)ccc12,48.7% (active)
3,CCc1cc(=O)[nH]c(SCC(=O)Nc2ccc3c(c2)OCCO3)n1,40.6% (inactive)
4,CCC1(C)OC(=O)N2CCc3c(C)[nH]c4c(C)ccc(c34)C21C (stereo not given),41.6% (active)
5,COc1ccc(/C=N/NC(=O)c2cc(-c3ccc(C)cc3C)nc3ccccc23)cc1COC(C)=O,52.8% (active)
6,COc1ccc2c(c1)C1C=CCC1C(c1cc3c(cc1Br)OCO3)N2 (stereo not given),37% (inactive)
7,CC(=O)c1ccc(NC(=O)CSc2nc3[nH]ncc3c(=O)[nH]2)cc1,61.5% (active)
8,Cc1ccc(CN2CCC[C@]3(N[C@H](c4ccc(C(F)(F)F)cc4)[C@@H]4C(=O)N(Cc5ccccc5)C(=O)[C@@H]43)C2=O)cc1,24.8% (inactive)
9,COc1ccc(C[C@@H]2OC3(C=CC(=O)C=C3)O[C@H]2Cc2ccc(OC)cc2)cc1,68.4% (active)
10,Cc1cccc(NC(=O)CSc2nc3[nH]ncc3c(=O)[nH]2)c1C,56.4% (active)
11,Cc1ccc(NC(=O)CNNC(=O)c2cccc([N+](=O)[O-])c2)cc1[N+](=O)[O-],34.6% (inactive)
12,CCC1CCCCN1C(=O)c1ccc([N+](=O)[O-])o1 (stereo not given),47.5% (active)
13,COc1ccc(CCNC(=O)COC(=O)c2cc(Cl)nc(Cl)c2)cc1,47.4% (active)
14,Cc1ccccc1Nc1nc(Cl)c(C=O)s1,50.5% (active)
15,CCCc1cc(=O)oc2cc(OCC(=O)N3CCN(C(=O)C4COc5ccccc5O4)CC3)ccc12 (stereo not given),63.4% (active)
16,CC(=O)c1ccsc1-c1c(C)cc2oc(=O)cc(-c3ccccc3)c2c1C,64.7% (active)
17,COc1ccc(C2(C)NC(=O)N(CC(=O)Nc3ccc(C)cc3Br)C2=O)cc1OC (stereo not given),40.8% (inactive)
18,CCOc1cc(S(=O)(=O)NCc2ccncc2)ccc1Cl,56.6% (active)
19,O=C(CSc1ccccn1)Nc1nonc1[N+](=O)[O-],16.9% (inactive)
20,COC(=O)c1c(NC(=O)c2ccco2)sc2c1CCN(C(C)=O)C2,54.4% (active)
